According to PubChem BioAssay AID1159580 (chemical genetic matrix, 2015):
Hit rate of the full screen: of about 5,500 compounds, about 2,000 (36%) were called active. Not shown: some 18% with an inconclusive outcome. Cut-off read from the data, not from the text of the source: active = normalized growth mostly below about 0.91 (no sharp cut-off); inconclusive = no clear call, values can overlap the other calls; inactive = mostly above about 0.92. The list shows a part of the results.

Assay: chemical genetic growth profiling, strain panel (AID 1159580);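 note: tested at 20 µM; growth read once vehicle control cultures reached saturation at 30 °C; 1 = growth at the plate median or of vehicle wells; lower values mean less growth of the strain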
Settings: growth OD

Measured: normalized growth

C=CCc1ccc(O)c(OC)c1
inactive: S. cerevisiae deletion strains, locus YJL187C, strain SWE1, stronger effect = lower value 0.999 | S. cerevisiae deletion strains, locus YJR043C, strain POL32, stronger effect = lower value 0.913 | S. cerevisiae deletion strains, locus YJR066W, strain TOR1, stronger effect = lower value 0.973 | S. cerevisiae deletion strains, locus YJR075W, strain HOC1, stronger effect = lower value 0.885 | S. cerevisiae deletion strains, locus YKL009W, strain mrt4, stronger effect = lower value 0.998 | S. cerevisiae deletion strains, locus YKL160W, strain elf1, stronger effect = lower value 1.02 | S. cerevisiae deletion strains, locus YKR026C, strain gcn3, stronger effect = lower value 0.989 | S. cerevisiae deletion strains, locus YKR091W, strain srl3, stronger effect = lower value 0.992 | S. cerevisiae deletion strains, locus YLL001W, strain dnm1, stronger effect = lower value 1.02 | S. cerevisiae deletion strains, locus YLL026W, stronger effect = lower value 0.989 | S. cerevisiae deletion strains, locus YLL041C, strain sdh2, stronger effect = lower value 0.989 | S. cerevisiae deletion strains, locus YLR027C, strain aat2, stronger effect = lower value 0.99 | S. cerevisiae deletion strains, locus YLR058C, strain SHM2, stronger effect = lower value 0.949 | S. cerevisiae deletion strains, locus YLR102C, strain apc9, stronger effect = lower value 0.95 | S. cerevisiae deletion strains, locus YLR113W, strain HOG1, stronger effect = lower value 0.962 | S. cerevisiae deletion strains, locus YLR221C, strain rsa3, stronger effect = lower value 1.01 | S. cerevisiae deletion strains, locus YLR258W, strain gsy2, stronger effect = lower value 1.01 | S. cerevisiae deletion strains, locus YLR262C, strain YPT6 (second series), stronger effect = lower value 0.998 | S. cerevisiae deletion strains, locus YLR262C, strain YPT6, stronger effect = lower value 0.674 | S. cerevisiae deletion strains, locus YLR268W, strain sec22, stronger effect = lower value 1.01 | S. cerevisiae deletion strains, locus YLR320W, strain mms22, stronger effect = lower value 0.996 | S. cerevisiae deletion strains, locus YLR342W, strain FKS1 (second series), stronger effect = lower value 0.888 | S. cerevisiae deletion strains, locus YLR342W, strain FKS1, stronger effect = lower value 0.999 | S. cerevisiae deletion strains, locus YLR357W, strain rsc2, stronger effect = lower value 0.992 | S. cerevisiae deletion strains, locus YLR370C, strain arc18, stronger effect = lower value 0.997 | S. cerevisiae deletion strains, locus YLR384C, strain iki3, stronger effect = lower value 0.991 | S. cerevisiae deletion strains, locus YML032C, strain rad52, stronger effect = lower value 0.93 | S. cerevisiae deletion strains, locus YML120C, strain ndi1, stronger effect = lower value 1.03 | S. cerevisiae deletion strains, locus YMR058W, strain fet3, stronger effect = lower value 1 | S. cerevisiae deletion strains, locus YMR078C, strain ctf18, stronger effect = lower value 0.917 | S. cerevisiae deletion strains, locus YMR125W, strain sto1, stronger effect = lower value 0.965 | S. cerevisiae deletion strains, locus YMR129W, stronger effect = lower value 0.984 | S. cerevisiae deletion strains, locus YMR205C, strain PFK2, stronger effect = lower value 0.995 | S. cerevisiae deletion strains, locus YMR223W, strain ubp8, stronger effect = lower value 0.936 | S. cerevisiae deletion strains, locus YMR231W, strain pep5, stronger effect = lower value 0.983 | S. cerevisiae deletion strains, locus YMR307W, strain GAS1, stronger effect = lower value 1 | S. cerevisiae deletion strains, locus YNL067W, strain RPL9B, stronger effect = lower value 0.97 | S. cerevisiae deletion strains, locus YNL071W, strain lat1, stronger effect = lower value 0.959 | S. cerevisiae deletion strains, locus YNL153C, strain GIM3, stronger effect = lower value 0.991 | S. cerevisiae deletion strains, locus YNL183C, strain NPR1, stronger effect = lower value 0.928 | S. cerevisiae deletion strains, locus YNL209W, strain ssb2, stronger effect = lower value 0.999 | S. cerevisiae deletion strains, locus YNL233W, strain BNI4, stronger effect = lower value 0.901 | S. cerevisiae deletion strains, locus YNL248C, strain rpa49, stronger effect = lower value 1 | S. cerevisiae deletion strains, locus YNL250W, strain rad50, stronger effect = lower value 0.924 | S. cerevisiae deletion strains, locus YNL271C, strain bni1, stronger effect = lower value 0.931 | S. cerevisiae deletion strains, locus YNL298W, strain CLA4, stronger effect = lower value 0.995 | S. cerevisiae deletion strains, locus YNL307C, strain MCK1, stronger effect = lower value 0.932 | S. cerevisiae deletion strains, locus YNL322C, strain KRE1 (second series), stronger effect = lower value 0.993 | S. cerevisiae deletion strains, locus YNR049C, strain mso1, stronger effect = lower value 0.988 | S. cerevisiae deletion strains, locus YNR052C, strain pop2, stronger effect = lower value 1.01 | S. cerevisiae deletion strains, locus YOL012C, strain htz1 0.778 | S. cerevisiae deletion strains, locus YOL147C, strain pex11, stronger effect = lower value 0.939 | S. cerevisiae deletion strains, locus YOR001W, strain rrp6, stronger effect = lower value 1.01 | S. cerevisiae deletion strains, locus YOR061W, strain CKA2, stronger effect = lower value 0.948 | S. cerevisiae deletion strains, locus YOR069W, strain VPS5, stronger effect = lower value 0.948 | S. cerevisiae deletion strains, locus YOR070C, strain gyp1, stronger effect = lower value 0.996 | S. cerevisiae deletion strains, locus YOR080W, strain dia2, stronger effect = lower value 0.989 | S. cerevisiae deletion strains, locus YOR083W, strain WHI5, stronger effect = lower value 1.04 | S. cerevisiae deletion strains, locus YOR106W, strain vam3, stronger effect = lower value 1.04 | S. cerevisiae deletion strains, locus YOR136W, strain idh2, stronger effect = lower value 0.992 | S. cerevisiae deletion strains, locus YOR144C, strain elg1, stronger effect = lower value 0.937 | S. cerevisiae deletion strains, locus YOR184W, strain ser1, stronger effect = lower value 0.973 | S. cerevisiae deletion strains, locus YOR231W, strain MKK1, stronger effect = lower value 0.982 | S. cerevisiae deletion strains, locus YOR265W, strain rbl2, stronger effect = lower value 0.999 | S. cerevisiae deletion strains, locus YOR270C, strain vph1, stronger effect = lower value 0.964 | S. cerevisiae deletion strains, locus YOR290C, strain snf2, stronger effect = lower value 0.986 | S. cerevisiae deletion strains, locus YOR316C, strain cot1, stronger effect = lower value 0.939 | S. cerevisiae deletion strains, locus YPL051W, strain arl3, stronger effect = lower value 1.02 | S. cerevisiae deletion strains, locus YPL078C, strain atp4, stronger effect = lower value 1.01 | S. cerevisiae deletion strains, locus YPL106C, strain sse1, stronger effect = lower value 0.948 | S. cerevisiae deletion strains, locus YPL240C, strain hsp82, stronger effect = lower value 0.993 | S. cerevisiae deletion strains, locus YPL256C, strain CLN2, stronger effect = lower value 0.973 | S. cerevisiae deletion strains, locus YPR163C, strain tif3, stronger effect = lower value 0.969 | S. cerevisiae deletion strains, locus YPR167C, strain met16, stronger effect = lower value 0.947 | S. cerevisiae deletion strains, strain wtn01, stronger effect = lower value 0.988 | S. cerevisiae strains, strain wild type, stronger effect = lower value 0.95
active: S. cerevisiae deletion strains, locus YKL068W, stronger effect = lower value 0.923 | S. cerevisiae deletion strains, locus YKL085W, strain MDH1 (second series), stronger effect = lower value 0.894 | S. cerevisiae deletion strains, locus YKL085W, strain MDH1, stronger effect = lower value 0.894 | S. cerevisiae deletion strains, locus YKR001C, strain vps1, stronger effect = lower value 0.813 | S. cerevisiae deletion strains, locus YLR039C, strain RIC1, stronger effect = lower value 0.605 | S. cerevisiae deletion strains, locus YLR330W, strain CHS5, stronger effect = lower value 0.885 | S. cerevisiae deletion strains, locus YLR371W, strain rom2, stronger effect = lower value 0.692 | S. cerevisiae deletion strains, locus YLR418C, strain cdc73, stronger effect = lower value 0.799 | S. cerevisiae deletion strains, locus YML016C, strain PPZ1, stronger effect = lower value 0.91 | S. cerevisiae deletion strains, locus YML124C, strain tub3, stronger effect = lower value 0.917 | S. cerevisiae deletion strains, locus YPR119W, strain clb2, stronger effect = lower value 0.916 | S. cerevisiae deletion strains, locus YPR141C, strain kar3, stronger effect = lower value 0.879
